The structures appear in SMILES notation. Several values for one entry are separate records, joined by “and”; a condition that tells them apart may be missing. Equal values may be shown once. The panel holds about 83,000 compounds, 20% with a hit somewhere; the sample as a whole holds those more often.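 48-hour exposure, single concentration, 96-well plates; percent growth endpoint where 0 means no net growth. Active: below 10.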 Unmarked numbers belong to inactive results. Activity calls are given as the source filed them.

The test system of the assay is MDA-MB-468 breast. Nature of the assay: NCI-60 one-dose screen, 48 h (100 = growth as untreated, 0 = no growth, -100 = all killed). Particulars: 10 µM unless noted.
`COc1cc(CNC(=O)CCCC/C=C/C(C)C)ccc1OCc1cn(-c2cccc([N+](=O)[O-])c2)nn1`: the growth is 72.3%. As for `COc1ccc(-c2cc(-c3ccc(Cl)cc3)nc3nc(N)nn23)cc1`, the figure is 78.5%; as for `CC(C)N=c1cc2n(-c3ccc(Cl)cc3)c3ccccc3nc-2cc1Nc1ccc(Cl)cc1`, -45.1% (active) and -53.3% (active) and -42.4% (active). Consider `CCCCCCCCCCCCCCCCCCNC(=O)[C@H]1CSC(c2ccc(OC)c(F)c2)N1` (stereo not given in full), for which the growth was 76.9%.

Consider `Cc1nc(NN)c([N+](=O)[O-])c(NN)n1`, for which the growth is 122%. As for `COc1cccc(NC(=O)c2cccc(-c3cc(=O)c4c(OC)c(OC)c(OC)cc4o3)c2)c1`, the figure is 79%; as for `COC(=O)[C@H](Cc1cn(C)cn1)NC(=O)[C@H](Cc1ccccc1)NC(=O)Nc1cc(C(F)(F)F)cc(C(F)(F)F)c1`, -69.6% [100 µM] (active). As for `Cc1cc(/C=C\c2ccc3ccccc3[n+]2C)c(O)c2ncccc12`, the figure is -27% (active); as for `C#CCOc1ccc2ncnc(Nc3ccc(NC(=O)CCl)cc3)c2c1`, -57.7% (active). As for `CCN1CCN(c2cc(C)nc(N(CCNc3ccnc4cc(Cl)ccc34)Cc3ccc4c(c3)OCO4)n2)CC1`, the figure is -67.6% (active); as for `CCN1C(=O)C2(Nc3ccccc3S2)c2cc(C)ccc21` (stereo not given), 98.6%; as for `CCOC(=O)c1c(Nc2ccccc2)nn2c(N)c(C#N)c(-c3ccc(Cl)cc3)nc12`, 76.8%. On to `O=S(=O)(NCl)c1ccccc1`, for which the growth was 108%. As for `N#C/C(=C\c1ccc(-c2ccc(Cl)cc2)o1)c1nc(-c2ccco2)cs1`, the figure is -26.7% (active); as for `Cc1ccccc1N1C(=O)c2cc(S(N)(=O)=O)c(Cl)cc2NC1C` (stereo not given), 119%. On to `CC1OC2CC(=O)OC2C2=C1C(=O)c1c(O)cccc1C2=O` (stereo not given), for which the growth was -73.4% (active). The result for `O=C(C[n+]1ccccc1Cl)c1ccc2c(c1)CCCC2` reads 45.1%; that for `COC(=O)/C(=C\c1c(C)[nH]c2ccccc12)S(=O)(=O)c1ccccc1`, 23.4%. The result for `CCC(c1cccc(O)c1)C(CC)c1cccc(O)c1` (stereo not given) reads 24.1%. As to `Nc1n[nH]c2ccc([C@@H]3Nc4ccc5cn[nH]c5c4[C@H]4C5CCC(C5)[C@@H]34)cc12` (stereo not given in full), the growth is -6.84% (active). Regarding `COc1ccc(/C=C/c2nc(Nc3ccc(Cl)cc3)c3ccccc3n2)cc1`, the growth was 28.1%. In the case of `Cc1cc(C)n(C(=O)c2nn(-c3ccc(Cl)cc3)cc2O)n1`, the growth is 64.6%.

For `COc1cnc2c(c1)C(=O)c1c-2n(CCCNCCN2CCOCC2)c(=O)c2cc([N+](=O)[O-])ccc12`, the growth was -27% (active). The result for `COC(=O)/C=C/c1c(C2(C)NC(=O)c3ccccc3N2)c(=O)oc2ccc(Cl)cc12` (stereo not given) reads 88.7%; that for `Cc1ccc(OCCOCCOCCOCCOc2ccc(C)n(O)c2=S)c(=S)n1O`, -13.8% (active). For the molecule `CSc1nc(=O)n(Cc2ccc(F)cc2)c(=O)n1Cc1ccc(C)cc1`, the growth was 112%. As to `N#C/C(=C\c1ccc2c(c1)OCO2)n1nnc2cc(F)c(F)cc21`, the growth is 6.05% (active). As for `CC1=C(C)C(=O)C(Nc2cccc(C)c2)=C(Br)C1=O`, the figure is -43.1% (active); as for `COc1ccc2[nH]c(=O)c(/C=C/C(=O)c3ccccc3OC)cc2c1`, 16.7%; as for `CN1CCN(Cc2ccc(NC(=O)c3cncc(C#Cc4cnc5ccc(OCC6COC6)nn45)c3)cc2C(F)(F)F)CC1`, -60.7% (active).

For `Oc1c(CN2CCCC2)cc(COCc2ccc(Br)cc2)c2cccnc12`, the growth was -28.2% (active). As for `O=C(Nc1ccc2[nH]c3ccccc3c2c1)c1ccccc1Cl`, the figure is 44.8%. Regarding `Nc1n[nH]c2ccc([C@@H]3Nc4ccc5[nH]ncc5c4[C@H]4C5C=CC(C5)[C@@H]34)cc12` (stereo not given in full), the growth is -12.2% (active). Turning to `O=C1CC(c2ccc(Cl)cc2)c2ncn(-c3cccc(Cl)c3)c2N1` (stereo not given), the growth was 41.3%. As for `Cc1ccc2c(n1)C(=O)C(Cl)=C(Nc1ccc(C(=O)OC(C)(C)C)cc1)C2=O`, the figure is -50.3% [9.25 µM] (active); as for `O=C1C(SCc2ccccc2)=C(Cl)CN1c1ccc(Cl)cc1`, 16.3%. The result for `N=c1c2c(-c3ccccc3)c(-c3ccccc3)n(Cc3ccccc3)c2ncn1CCCO` reads -0.433% (active). For the molecule `Cc1ccc(/C=N/NC(N)=S)s1`, the growth was 101%.

With `CC(C)Sc1ncnc2nc[nH]c12`, the growth is 109%. Consider `Cc1ccc(C(=O)Nc2cccc(F)c2)cc1NC(=O)C1(c2ncnc3[nH]ccc23)CC1`, for which the growth was 85.8%.

These data come from PubChem BioAssay (NCI).
